From ChEMBL document CHEMBL3988442, “University of Dundee, Small-Polar-MMV Screening Library” (2021)
For some assays here: Entries with a potency or affinity are not part of this list.

Experiments:
Design in all cases: scale not given: direction of the effect not stated beside the values
[1] = biological target: Protein translocase subunit SecA (Escherichia coli (strain K12)) (UniProt P10408); assay: Assay to Identify E. coli SecA ATPase Inhibitors; format: functional; settings: 30 µM
[2] = biological target: T1, Ubiquitin-activating enzyme e1, putative (Leishmania donovani (strain BPK282A1)) (UniProt E9BSI1); assay: Leishmania donovani Ubiquitin Activating Enzyme (LdE1); format: functional; settings: 30 µM
T1 sequence (whole entry): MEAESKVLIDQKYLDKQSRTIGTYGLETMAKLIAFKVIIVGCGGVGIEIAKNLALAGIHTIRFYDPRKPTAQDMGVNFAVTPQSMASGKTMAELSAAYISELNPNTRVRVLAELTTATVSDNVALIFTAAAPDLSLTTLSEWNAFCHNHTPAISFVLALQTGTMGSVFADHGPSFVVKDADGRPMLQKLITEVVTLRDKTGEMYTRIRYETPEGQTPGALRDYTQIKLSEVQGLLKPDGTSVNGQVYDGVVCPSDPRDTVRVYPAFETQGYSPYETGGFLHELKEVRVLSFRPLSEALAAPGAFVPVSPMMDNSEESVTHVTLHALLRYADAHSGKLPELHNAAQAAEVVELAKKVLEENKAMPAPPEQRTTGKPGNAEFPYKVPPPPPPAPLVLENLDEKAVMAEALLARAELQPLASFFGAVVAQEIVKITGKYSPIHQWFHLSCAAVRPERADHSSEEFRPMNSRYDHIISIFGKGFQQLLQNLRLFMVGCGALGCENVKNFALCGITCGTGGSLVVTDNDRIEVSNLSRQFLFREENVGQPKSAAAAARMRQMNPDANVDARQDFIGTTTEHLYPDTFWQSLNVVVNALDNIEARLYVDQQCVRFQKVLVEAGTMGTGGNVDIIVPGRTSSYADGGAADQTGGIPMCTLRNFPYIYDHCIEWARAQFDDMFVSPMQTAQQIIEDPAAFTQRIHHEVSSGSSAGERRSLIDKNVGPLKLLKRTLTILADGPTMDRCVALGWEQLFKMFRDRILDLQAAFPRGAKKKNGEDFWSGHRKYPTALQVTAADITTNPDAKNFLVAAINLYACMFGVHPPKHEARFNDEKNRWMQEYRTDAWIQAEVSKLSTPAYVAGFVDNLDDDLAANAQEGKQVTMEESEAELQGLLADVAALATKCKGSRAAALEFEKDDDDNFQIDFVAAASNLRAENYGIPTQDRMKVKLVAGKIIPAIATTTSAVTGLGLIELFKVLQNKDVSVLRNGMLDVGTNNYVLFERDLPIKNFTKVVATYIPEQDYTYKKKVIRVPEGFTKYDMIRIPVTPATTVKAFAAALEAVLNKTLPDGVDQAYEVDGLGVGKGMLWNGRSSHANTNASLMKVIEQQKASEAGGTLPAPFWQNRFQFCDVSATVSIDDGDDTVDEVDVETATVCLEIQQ

[3] = biological target: AMP-activated protein kinase, AMPK (Homo sapiens) (UniProt P54646+O43741+P54619+Q9UGJ0+Q9Y478+Q13131+Q9UGI9); assay: AMP-dependent Kinase enzyme assay. An in vitro enzyme assay that detects ADP turnover that is directly proportional to AMPK activity. This uses naive AMPK that is activated during the assay with MK-8722; format: functional; settings: 30 µM
[4] = biological target: Sialic acid-binding Ig-like lectin 9 (Homo sapiens) (UniProt Q9Y336); assay: Hs-Siglec9 ALPHAscreen SOP 20170721; settings: 10 µM
[5] = tested on: Trypanosoma cruzi; assay: Trypanosoma cruzi phosphomannomutase and mannose-1-phosphate guanylyltransferase assay; format: functional; settings: 10 µM
[6] = biological target: T2, Arginase-2, mitochondrial (Homo sapiens) (UniProt P78540); assay: in vitro enzyme assay to detect the production of urea directly proportional to the activity of Arginase II; format: functional; settings: 33.3 µM; note: in the data most compounds retested in dose-response had high values
T2 sequence (whole entry): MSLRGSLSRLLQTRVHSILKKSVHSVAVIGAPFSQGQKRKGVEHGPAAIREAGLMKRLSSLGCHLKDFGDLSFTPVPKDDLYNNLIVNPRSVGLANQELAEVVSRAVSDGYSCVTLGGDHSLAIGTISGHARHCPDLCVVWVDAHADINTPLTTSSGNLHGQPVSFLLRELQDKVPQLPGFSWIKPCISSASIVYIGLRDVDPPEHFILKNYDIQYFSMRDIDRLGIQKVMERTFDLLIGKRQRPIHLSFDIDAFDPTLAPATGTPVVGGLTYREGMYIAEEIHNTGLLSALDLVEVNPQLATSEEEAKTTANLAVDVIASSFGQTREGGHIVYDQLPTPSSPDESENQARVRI

[7] = biological target: T3, Proteasome subunit beta (Trypanosoma cruzi) (UniProt O96673); assay: Trypanosoma cruzi proteasome chymotrypsin-like activity (TcProtChymo) assay.; note: in the data most compounds retested in dose-response had high values; format: functional; settings: 9.37 µM
T3 sequence (whole entry): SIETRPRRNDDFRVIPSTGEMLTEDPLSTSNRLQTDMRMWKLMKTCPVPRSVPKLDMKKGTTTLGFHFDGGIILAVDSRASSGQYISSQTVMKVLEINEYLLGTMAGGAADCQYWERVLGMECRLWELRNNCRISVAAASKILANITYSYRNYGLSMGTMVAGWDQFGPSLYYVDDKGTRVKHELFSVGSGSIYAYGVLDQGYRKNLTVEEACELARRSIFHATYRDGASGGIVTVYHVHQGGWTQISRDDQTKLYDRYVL

[8] = species: Homo sapiens; assay: To identify inhibition of the IFN signalling (Jak-Stat) pathway via expression of an eGFP reporter gene under the control of an IFN-stimulated response element (ISRE) containing MxA promoter.; format: functional; settings: 30 µM
[9] = biological target: T4, Tyrosyl-tRNA synthetase, putative (Trypanosoma cruzi (strain CL Brener)) (UniProt Q4DSP6); assay: Trypanosoma cruzi tyrosyl tRNA synthetase (TcYRS) _High Tyrosine SOP; format: functional; settings: 30 µM; note: in the data most compounds retested in dose-response had high values
T4 sequence (whole entry): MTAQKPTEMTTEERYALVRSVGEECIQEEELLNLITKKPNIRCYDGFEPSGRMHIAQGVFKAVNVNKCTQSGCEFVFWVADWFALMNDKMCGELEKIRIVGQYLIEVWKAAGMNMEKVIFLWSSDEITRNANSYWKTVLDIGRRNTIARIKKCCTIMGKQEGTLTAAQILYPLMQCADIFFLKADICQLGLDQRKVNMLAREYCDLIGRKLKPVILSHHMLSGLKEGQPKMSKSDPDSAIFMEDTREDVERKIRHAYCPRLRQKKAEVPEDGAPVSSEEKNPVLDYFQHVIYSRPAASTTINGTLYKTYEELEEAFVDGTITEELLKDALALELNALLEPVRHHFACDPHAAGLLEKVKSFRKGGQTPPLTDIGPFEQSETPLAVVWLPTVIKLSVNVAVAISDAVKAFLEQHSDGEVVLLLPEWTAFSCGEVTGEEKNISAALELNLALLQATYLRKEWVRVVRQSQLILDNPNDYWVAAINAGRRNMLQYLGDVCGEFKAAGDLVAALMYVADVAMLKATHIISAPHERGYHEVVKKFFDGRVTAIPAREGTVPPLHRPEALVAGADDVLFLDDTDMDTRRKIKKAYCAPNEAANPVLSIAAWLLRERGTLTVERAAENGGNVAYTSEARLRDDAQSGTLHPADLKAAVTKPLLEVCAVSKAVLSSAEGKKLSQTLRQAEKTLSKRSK

[10] = biological target: T4, Tyrosyl-tRNA synthetase, putative (Trypanosoma cruzi (strain CL Brener)); assay: Trypanosoma cruzi tyrosyl tRNA synthetase (TcYRS) SOP; format: functional; settings: 30 µM
[11] = biological target: Chromo domain-containing protein 1 (Saccharomyces cerevisiae (strain ATCC 204508 / S288c) (Baker's yeast)) (UniProt P32657); assay: ScCHD-1 Enzyme Inhibition Assay; format: functional; settings: 30 µM; note: in the data most compounds retested in dose-response had high values
Chain of Chromo domain-containing protein 1 (Saccharomyces cerevisiae (strain ATCC 204508 / S288c) (Baker's yeast)) (P32657 whole entry, the tested form may be a part): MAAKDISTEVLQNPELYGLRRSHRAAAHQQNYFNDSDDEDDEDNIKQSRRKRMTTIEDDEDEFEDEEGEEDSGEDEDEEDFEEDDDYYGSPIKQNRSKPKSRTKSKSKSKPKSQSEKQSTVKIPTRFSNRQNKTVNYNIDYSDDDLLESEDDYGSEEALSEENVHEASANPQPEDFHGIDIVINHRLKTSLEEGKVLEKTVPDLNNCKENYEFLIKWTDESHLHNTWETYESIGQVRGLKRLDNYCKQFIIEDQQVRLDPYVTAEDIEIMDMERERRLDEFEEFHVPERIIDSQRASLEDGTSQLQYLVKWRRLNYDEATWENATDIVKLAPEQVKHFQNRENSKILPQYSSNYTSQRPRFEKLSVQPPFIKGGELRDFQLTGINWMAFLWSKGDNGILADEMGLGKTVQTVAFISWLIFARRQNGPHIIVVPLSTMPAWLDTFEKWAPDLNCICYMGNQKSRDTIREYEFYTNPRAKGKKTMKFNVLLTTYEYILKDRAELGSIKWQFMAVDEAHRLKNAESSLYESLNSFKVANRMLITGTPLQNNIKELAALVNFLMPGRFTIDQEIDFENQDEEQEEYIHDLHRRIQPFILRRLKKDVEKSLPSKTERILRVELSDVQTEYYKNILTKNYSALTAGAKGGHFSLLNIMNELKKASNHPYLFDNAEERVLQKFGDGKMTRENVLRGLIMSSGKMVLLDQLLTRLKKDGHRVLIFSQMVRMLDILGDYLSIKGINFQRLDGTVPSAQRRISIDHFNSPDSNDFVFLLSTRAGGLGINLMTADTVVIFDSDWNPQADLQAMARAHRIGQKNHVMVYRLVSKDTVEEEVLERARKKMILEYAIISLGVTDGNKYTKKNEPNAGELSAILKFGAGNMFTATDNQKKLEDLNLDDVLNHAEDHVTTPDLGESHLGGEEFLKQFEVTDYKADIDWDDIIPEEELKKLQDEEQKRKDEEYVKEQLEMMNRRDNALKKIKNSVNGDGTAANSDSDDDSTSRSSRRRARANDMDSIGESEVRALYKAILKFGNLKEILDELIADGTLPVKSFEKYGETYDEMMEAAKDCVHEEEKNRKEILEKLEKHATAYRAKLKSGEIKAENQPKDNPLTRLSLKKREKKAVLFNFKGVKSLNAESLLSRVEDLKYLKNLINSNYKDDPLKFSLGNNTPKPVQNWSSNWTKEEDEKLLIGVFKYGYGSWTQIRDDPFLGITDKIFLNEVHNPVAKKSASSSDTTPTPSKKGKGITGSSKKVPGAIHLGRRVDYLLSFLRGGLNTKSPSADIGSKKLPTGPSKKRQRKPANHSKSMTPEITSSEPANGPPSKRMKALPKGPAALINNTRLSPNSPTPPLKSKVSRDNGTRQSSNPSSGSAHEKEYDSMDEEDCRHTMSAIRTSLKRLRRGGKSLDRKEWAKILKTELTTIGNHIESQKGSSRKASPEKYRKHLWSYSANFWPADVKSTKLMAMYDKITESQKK

Chain of Sialic acid-binding Ig-like lectin 9 (Homo sapiens) (Q9Y336 whole entry): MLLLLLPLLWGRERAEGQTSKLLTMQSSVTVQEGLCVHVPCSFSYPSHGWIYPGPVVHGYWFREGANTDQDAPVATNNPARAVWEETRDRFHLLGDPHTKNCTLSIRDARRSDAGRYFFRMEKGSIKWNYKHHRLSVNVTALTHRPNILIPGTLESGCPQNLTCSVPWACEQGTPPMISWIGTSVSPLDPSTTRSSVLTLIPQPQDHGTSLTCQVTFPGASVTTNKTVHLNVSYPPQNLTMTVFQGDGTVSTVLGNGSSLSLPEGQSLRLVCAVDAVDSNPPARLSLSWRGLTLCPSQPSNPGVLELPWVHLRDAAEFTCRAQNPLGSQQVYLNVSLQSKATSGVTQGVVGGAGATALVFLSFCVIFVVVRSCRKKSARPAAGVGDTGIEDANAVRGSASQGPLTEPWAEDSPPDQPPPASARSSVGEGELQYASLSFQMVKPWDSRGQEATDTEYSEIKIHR
Chain of Protein translocase subunit SecA (Escherichia coli (strain K12)) (P10408 whole entry): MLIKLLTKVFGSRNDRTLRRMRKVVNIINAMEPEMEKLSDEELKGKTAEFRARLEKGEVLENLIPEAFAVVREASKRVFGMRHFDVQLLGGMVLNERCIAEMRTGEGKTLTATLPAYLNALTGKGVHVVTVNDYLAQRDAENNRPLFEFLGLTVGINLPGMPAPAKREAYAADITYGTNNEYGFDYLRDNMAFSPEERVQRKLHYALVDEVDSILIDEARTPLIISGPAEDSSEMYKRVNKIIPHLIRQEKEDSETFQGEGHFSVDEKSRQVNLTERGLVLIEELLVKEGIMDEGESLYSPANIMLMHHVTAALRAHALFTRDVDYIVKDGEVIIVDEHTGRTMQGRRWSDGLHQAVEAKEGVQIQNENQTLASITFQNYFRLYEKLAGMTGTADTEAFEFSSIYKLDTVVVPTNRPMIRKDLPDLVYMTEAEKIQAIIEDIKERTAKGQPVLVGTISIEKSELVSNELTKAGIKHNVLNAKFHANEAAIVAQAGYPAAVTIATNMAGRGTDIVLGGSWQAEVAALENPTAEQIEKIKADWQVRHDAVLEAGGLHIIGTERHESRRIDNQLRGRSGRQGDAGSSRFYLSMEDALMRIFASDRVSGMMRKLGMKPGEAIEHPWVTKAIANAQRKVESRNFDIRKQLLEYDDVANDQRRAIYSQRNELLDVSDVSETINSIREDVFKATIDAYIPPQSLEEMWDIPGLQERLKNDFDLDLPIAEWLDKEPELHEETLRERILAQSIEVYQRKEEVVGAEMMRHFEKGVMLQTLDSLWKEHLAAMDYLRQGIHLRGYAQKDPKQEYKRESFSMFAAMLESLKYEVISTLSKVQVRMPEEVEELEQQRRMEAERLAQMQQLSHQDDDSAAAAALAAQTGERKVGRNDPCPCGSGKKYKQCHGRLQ

SMILES	Percent Effect [1] [%]	Percent Effect [2] [%]	Percent Effect [3] [%]	Percent Effect [4] [%]	Percent Effect [5] [%]	Percent Effect [6] [%]	Percent Effect [7] [%]	Percent Effect [8] [%]	Percent Effect [9] [%]	Percent Effect [10] [%]	Percent Effect [11] [%]
COc1ccc(-c2nc(CN3CCOCS3(=O)=O)c(C)o2)cc1	-1.22	8	-8.87	2.98	-4.58	-3.12	14.8	10.4	2.73	8.64	-5.54
Cc1nc2cc(C3CCN(Cc4cccc(F)c4F)C3)nn2c(O)c1C (stereo not given)	-0.873	12.2	12.9	-3.49	0.988	-1.16	2.81	10.8	3.23	11.7	-14.4
O=C(NCCCNC(=O)c1cccc(O)c1)NCc1ccccc1F	-2.42	15.8	0.229	0.609	2.63	-5.92	14.9	1.72	3.19	15.6	-3.65
Nc1nc2c(c(=O)[nH]1)CCN(C(=O)c1cccc3nccnc13)C2	-2.43	10.4	-11.5	9.88	2.46	-12.4	20.6	-5.63	4.3	8.64	-0.6
CS(=O)(=O)NCc1cn2c(n1)CN(C(=O)c1ccc[nH]1)CC2	-5.06	10.7	14.2	2.3	-1.97	0.233	5.2	2.29	7.45	14.1	-4.02
CCCn1[nH]cc/c1=N\C(=O)CN1CCn2c(nnc2C2CC2)C1	-2.72	21.1	-11.3	-5.47	-4.13	3.83	16.5	22.7	5.39	9.76	-10.1
CN(Cc1ccc(F)cc1)CC1(O)CCN(C(=O)c2cccn2C)C1 (stereo not given)	-6.43	13.3	2.06	5.19	3.15	-4.43	0.969	3	6.38	8.97	-9.32
CCN1CCN(C2CCN(Cc3nc(-c4ccoc4)no3)CC2)C1=O	-8.04	2.6	7.03	-5.89	-5.24	1.07	0.676	23.7	1.94	0	-2.83
CN(C)c1ccc(C(=O)N2CCN(C(=O)N3CCCCC3)CC2)nn1	-6.05	7.79	4.21	10.5	5.8	-3.92	4.56	3.45	0	7.32	-13.4
Cc1nc(CN(C)C2CCCN(c3cccnn3)C2)no1 (stereo not given)	-0.0171	20.8	-7.88	0.261	-3.18	5.34	9.29	37.1	4.85	0	-5.56
